This is one part of the list. Records with an inconclusive call do not appear. Activity calls are given as the source filed them. The call rests on the fitted dose curve; in most records, active means well fitted inhibition curve with a large enough effect; inconclusive means small, poorly fitted or top-dose-only effect; inactive means no such curve, though single readings can be large or run the other way.
Potency means the concentration at half of the fitted maximal effect.

The target of the test is Isocitrate dehydrogenase [NADP] cytoplasmic (Homo sapiens) (UniProt O75874). In words: qHTS for Inhibitors of mutant isocitrate dehydrogenase 1 (IDH1): Confirmation of Cherrypicks. Further: nearly all actives have a fitted effect of over 50% in size. The settings on record: IDH1 R132H enzyme, NADPH diaphorase/resazurin fluorescence; series mostly up to 76.6 µM; activity change, negative = inhibition: at the top concentration. The source says: Malignant glioblastomas (WHO grade IV), including primary and secondary glioblastomas, are among the most lethal with a median survival of one year, and unfortunately they are also the most prevalent type of brain tumors. By and large the standard of care of gliomas remains the use of the oral alkylating agent temozolomide and radiotherapy following surgical tumor resection. There is an urgent unmet medical need for novel therapeutics for gliomas. IDH mutations occur in up to 70% of grade II-IV secondary glioblastomas, and IDH1 R132H is the most prevalent mutation. […] Wild-type IDH1 catalyzes the conversion of isocitrate to -ketoglutarate with the concomitant reduction of NADP+ to NADPH. In contrast, IDH1 R132H catalyzes the conversion of -ketoglutarate to 2-hydroxyglutarate (2-HG) with the concomitant oxidation of NADPH to NADP+ [5]. Recently, a second significant advancement for the field was the finding that IDH is an oncogene, and that its metabolic product 2-HG may contribute to the pathogenesis of IDH-mutated cancers. […] Although this link to cancer is tantalizing, the direct evidence of how 2-HG drives pathogenesis of gliomas and AML remains a subject of further research. The goal of this screen is to find small-molecule inhibitors of IDH1 R132H using a biochemical assay that measures substrate NADPH consumption through the use of a diaphorase/resazurin-coupled system. Inhibition of the IDH1 R132H enzymatic reaction leads to an increase in the amount of NADPH relative to a DMSO control and a concomitant increase in the fluorescence of the diaphorase/resazurin enzyme product resorufin at 590 nm. Compounds were screened as a concentration-titration series that ranged from 76 microM to 0.15 uM. NIH Molecular Libraries Probe Production Network [MLPCN] NIH Chemical Genomics Center [NCGC] MLSCN Grant: R03 DA032129 PI Name: Dr. Lenny Dang
Isocitrate dehydrogenase [NADP] cytoplasmic (Homo sapiens), sequence (O75874 whole entry R132H, stated change not applied): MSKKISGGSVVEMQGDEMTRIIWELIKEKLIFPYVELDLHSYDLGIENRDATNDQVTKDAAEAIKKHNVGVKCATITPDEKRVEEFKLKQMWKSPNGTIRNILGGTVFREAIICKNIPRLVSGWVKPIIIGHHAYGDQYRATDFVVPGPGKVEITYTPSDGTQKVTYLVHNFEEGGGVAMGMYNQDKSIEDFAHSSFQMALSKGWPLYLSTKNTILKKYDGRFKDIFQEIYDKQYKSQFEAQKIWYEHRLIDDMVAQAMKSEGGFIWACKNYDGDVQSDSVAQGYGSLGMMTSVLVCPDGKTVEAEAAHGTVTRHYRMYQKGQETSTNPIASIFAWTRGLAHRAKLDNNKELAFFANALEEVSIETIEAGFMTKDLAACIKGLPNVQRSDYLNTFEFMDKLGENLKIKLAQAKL
Enzyme buffer was dispensed into black, solid 1536-well plates at 3 microL/well in 20 mM Tris buffer, pH 7.5, containing final concentrations of 10 mM MgCl2, 20 mM NaCl, 0.001% Tween20, 0.05% BSA, 2 mM beta-ME and 5.2 nM IDH1 R132H. Then, 23 nL of compounds or DMSO were delivered to each well using a pin tool. The inherent compound fluorescence was measured at this point at 590 nm on a ViewLux plate reader (Ex 525, Em 598, bodipy filter). The substrate buffer (3 uL; 20 mM Tris buffer, pH 7.5, containing final concentrations of 10 mM MgCl2, 20 mM NaCl, 0.001% Tween20, 0.05% BSA, 0.008 mM NADPH, and 1 mM a-ketoglutarate) was added to start the enzymatic reaction, and the plate was briefly spun at 270xg. After the reaction was allowed to progress for 80 minutes at room temperature, the remaining NADPH was detected with the diaphorase/resazurin-coupled system. Three microL of detection buffer (20 mM Tris buffer, pH 7.5, containing final concentrations of 10 mM MgCl2, 20 mM NaCl, 0.001% Tween20, 0.05% BSA, 0.53 uM diaphorase and 0.012 mM resazurin) was added, and after 5 minutes the fluorescence at 590 nm was measured on an Envision plate reader (Ex 544, Em 590, bodipy filter, 10 flashes). The %Activity was determined from the corrected fluorescence values. As no specific IDH1 R132H inhibitors have been identified in the literature, 1x (5.2 nM) and 0x IDH1 R132H enzyme controls (untreated) were included to normalize % Activity of identified inhibitors; 0x enzyme values corresponded to 100 % Activity (full inhibition), while 1x IDH1 R132H enzyme values were used to normalize 0 %A ctivity (no inhibition). Concentration-response curves were fitted to the signals arising from the resulting fluorescence. The concentration-response curves were then classified based on curve quality (r2), response magnitude and degree of measured activity, and compounds were subsequently categorized based on their curve class. […] Keywords: Isocitrate dehydrogenase, IDH1, IDH1 R132H, 2-HG, 2-hydroxyglutarate, AML, glioma, MLSMR, MLPCN, NIH Roadmap, qHTS, NCGC
For the compound `CCC(C)(C)NC(=O)C(c1cccn1C)N(Cc1ccc(C)cc1)C(=O)Cn1nnc2ccccc21` (centres undefined), the Potency is 25.1 µM (active). Turning to `Cn1c(COc2ccc(Cl)cc2)nc2ccccc2c1=O`, the “activity change, negative = inhibition” value is -16.1% (inactive).

In the case of `COc1ccc(Cl)cc1-n1c(=S)sc2c(=O)n(-c3ccc(F)cc3)c(SCC(=O)O)nc21`, the Potency was 7.94 µM (active). `Cc1ccc2nc(N3C(=O)C(O)=C(C(=O)c4ccco4)C3c3cccc(O)c3)sc2c1` (centres undefined): the Potency is 28.2 µM (active). In the case of `Cc1ccc(-c2nn(-c3ccccc3)cc2/C=C2\SC(=S)N(CCCCCC(=O)O)C2=O)o1`, the Potency was 22.4 µM (active). Same read-out and setting: with `COc1cc2c(-c3ccc4c(c3)OCO4)c(-c3ccsc3)oc(=O)c2cc1OC` the figure was 6.31 µM (active). Take `N#CC1=C(N)C(C#N)(C#N)[C@H](c2ccsc2)[C@H]2COCC=C12`: the Potency was 44.7 µM (active). For the compound `COC(=O)c1cccc(N(C(=O)c2ccco2)C(C(=O)NC2CCCC2)c2ccco2)c1` (centres undefined), the Potency was 22.4 µM (active). `CCCOc1ccc(C2c3c(-c4ccccc4O)n[nH]c3C(=O)N2Cc2cccnc2)cc1` (centres undefined): the Potency is 14.1 µM (active).

With `COc1cc(/C=C2/C(=O)ON=C2C)ccc1OCc1ccccc1F`, the Potency is 44.7 µM (active). On the same count and under the same terms, for `COc1cc(/C=C2/SC(=S)N(Cc3ccccc3)C2=O)cc(OC)c1O` the value was 39.8 µM (active). Regarding `O=C1c2cccc3cccc(c23)C(=O)N1CCCCCc1n[nH]c(=S)o1`, the Potency was 39.8 µM (active). Regarding `C(=N/Nc1cc(N2CCOCC2)nc(N2CCOCC2)n1)/c1ccccc1`, the Potency was 39.8 µM (active). With `COc1ccc(/C=C2/SC(=O)N(CCCCCC(=O)Nc3ccccc3C(=O)O)C2=S)cc1`, the Potency is 39.8 µM (active).

Consider `Cc1nc(-c2ccc(Cl)cc2)sc1C(=O)CBr`, for which the Potency was 44.7 µM (active). In the case of `CCCCOc1ccc(CN2C(=O)C(=O)c3cc(Br)cc(C)c32)cc1OC`, the Potency is 22.4 µM (active). Take `O=C(NC(Nc1nc2ccc([N+](=O)[O-])cc2s1)(C(F)(F)F)C(F)(F)F)c1ccccc1`: the Potency was 3.55 µM (active). `CCOC(=O)c1oc2c(CN3CCN(CCO)CC3)c(O)c(CC)cc2c(=O)c1-c1nc2ccccc2s1`: the Potency was 22.4 µM (active).

`COc1ccc(C(CCN(Cc2ccc(OC)c(OC)c2)C(=O)CCl)c2ccccc2)cc1` (centres undefined): the Potency is 15.8 µM (active). As to `CC(C)Nc1nc(N(c2ccccc2)c2ccccc2)nc(-n2ccnc2)n1`, the Potency was 39.8 µM (active).

As to `CCCc1[nH]nc2c1C(c1ccc(OC)c(Cn3nc(C)c(Br)c3C)c1)C(C#N)=C(N)O2` (centres undefined), the Potency was 31.6 µM (active). On to `CCCCC(=O)NC(c1ccc(OC)c(OC)c1)c1ccc2cccnc2c1O` (centres undefined), for which the “activity change, negative = inhibition” value was -18.7% (inactive). With `CCCNc1ncnc2c1c(-c1ccccc1)cn2-c1ccc(OCC)cc1`, the Potency was 11.2 µM (active).

On to `CCCc1nc2c(c(=O)c3ccccc3n2C)c(=O)n1C1CCCCCC1`, for which the Potency is 8.91 µM (active). As for `Cc1cccc(N(C(=O)Cc2cccs2)C(C(=O)NC2CCCC2)c2ccsc2)c1` (centres undefined), the Potency was 3.55 µM (active). Consider `Cc1nc(C)c(C(=O)N(c2ccc(C)c(C)c2)C(C(=O)NCc2ccco2)c2ccccc2)s1` (centres undefined), for which the Potency is 17.8 µM (active).

Turning to `COc1ccc(/C=N/Nc2cc(N3CCOCC3)nc(C)n2)c(OC)c1`, the Potency was 15.8 µM (active).

As to `COC(=O)c1ccc(-c2c(-c3ccccc3)ncc3cc(OC)c(OC)cc23)cc1`, the Potency is 12.6 µM (active). As for `CCOC(=O)c1ccc(N2C(=O)c3n[nH]c(-c4ccco4)c3C2c2ccc(O)cc2)cc1` (centres undefined), the Potency was 39.8 µM (active).

The values are drawn from PubChem BioAssay AID624002 (National Center for Advancing Translational Sciences (NCATS), 2012).
